Results: PubChem BioAssay (Tox21)
Inconclusive results are not listed. A call without a number means that no potency is given here. Active and inactive are the calls of the source. Calls come from the whole dose curve; as a rule, active = well fitted inhibition curve with a large enough effect in the signal ratio in the repeat runs (not every such curve was filed as active); inconclusive = weak or mixed curves, or effect the other way; inactive = no such curve, though single readings can be large or run the other way; the % refers to the signal ratio.

What follows are compounds tested against Glucocorticoid receptor (Homo sapiens) (UniProt P04150) (assay: qHTS assay to identify small molecule antagonists of the glucocorticoid receptor (GR) signaling pathway (AID 720692)). Conditions: GR-bla HeLa, beta-lactamase FRET ratio, dexamethasone-stimulated, 18 h; series mostly up to 58.5 µM.
Glucocorticoid receptor (Homo sapiens), sequence (P04150 whole entry, looked up): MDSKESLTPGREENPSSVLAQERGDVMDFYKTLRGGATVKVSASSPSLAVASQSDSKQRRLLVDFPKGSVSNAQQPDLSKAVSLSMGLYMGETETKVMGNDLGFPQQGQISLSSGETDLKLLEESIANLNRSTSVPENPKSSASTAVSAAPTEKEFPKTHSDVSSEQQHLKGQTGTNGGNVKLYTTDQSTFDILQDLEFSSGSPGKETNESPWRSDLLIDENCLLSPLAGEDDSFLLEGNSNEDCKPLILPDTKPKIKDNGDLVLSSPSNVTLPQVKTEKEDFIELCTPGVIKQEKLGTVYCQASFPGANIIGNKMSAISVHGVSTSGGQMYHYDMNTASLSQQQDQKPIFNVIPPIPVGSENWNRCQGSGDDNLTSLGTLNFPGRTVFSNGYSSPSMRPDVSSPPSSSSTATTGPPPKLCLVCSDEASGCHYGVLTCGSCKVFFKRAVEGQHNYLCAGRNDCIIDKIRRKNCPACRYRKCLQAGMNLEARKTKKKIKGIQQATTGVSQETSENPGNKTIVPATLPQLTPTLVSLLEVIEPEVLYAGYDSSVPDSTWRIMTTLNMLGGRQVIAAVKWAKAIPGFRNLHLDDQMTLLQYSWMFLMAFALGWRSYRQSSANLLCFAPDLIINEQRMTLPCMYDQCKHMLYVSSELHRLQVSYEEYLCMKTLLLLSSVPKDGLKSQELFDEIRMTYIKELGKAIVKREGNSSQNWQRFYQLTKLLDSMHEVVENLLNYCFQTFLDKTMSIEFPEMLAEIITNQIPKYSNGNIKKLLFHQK
Excerpt: U.S. Tox21 Program National Center for Advancing Translational Sciences [NCATS] NIH Chemical Genomics Center [NCGC] U.S. Environmental Protection Agency [EPA] National Institutes of Environmental Health Sciences [NIEHS] National Toxicology Program [NTP] U.S. Food and Drug Administration [FDA] Tox21 Assay Overview: The Glucocorticoid receptor (GR) is one of the members of the nuclear receptor family of ligand-dependent transcription factors. GR plays a critical role in carbohydrate, protein and lipid metabolisms and programmed cell death. CellSensor GR-bla HeLa cell line (Invitrogen) contains a beta-lactamase reporter gene under the control of the glucocorticoid response element stably integrated into HeLa cells, a cervical cancer cell line that expresses glucocorticoid receptor. The activation of the reporter gene under culture conditions can be detected by fluorescence intensity. This cell line has been used to screen the Tox21 10K compound library and to identify the compounds that inhibit the GR signaling.
Tox21 Assay Protocol Summary: The GR-bla HeLa cells were dispensed at 1500 cells/5 ul/well in 1536-well black wall/clear bottom plates using a Multidrop Combi (ThermoFisher Scientific, Waltham, MA) dispenser. After the assay plates were incubated at a 37 C/5% CO2 incubator for 4 hours, 23 nL of compounds dissolved in DMSO, positive controls or DMSO only was transferred to the assay plate by a pintool station (Kalypsys, San Diego, CA), followed by addition of 1 uL of dexamethasone (5 nM, final concentration in the well). The plates were incubated at 37 C for 18 hours. After 1 uL of LiveBLAzerTM B/G FRET substrate was added using a Flying Reagent Dispenser (Aurora Discovery, San Diego, CA), the plates were incubated at room temperature for 2 hours, and fluorescence intensity was measured by an Envision plate reader (PerkinElmer, Shelton, CT).
Potency is the fitted concentration of half-maximal effect.

| Compound | Potency | activity change, negative = inhibition |
| --- | --- | --- |
| CC(N)CN (stereo not given) | inactive | – |
| Cc1nc2ccccc2s1 | inactive | – |
| Cc1ccccc1N1C(=O)c2cc(S(N)(=O)=O)c(Cl)cc2NC1C (stereo not given) | inactive | – |
| C=CC(C)(O)CCCC(C)CCCC(C)CCCC(C)C (stereo not given) | inactive | – |
| O=C(O)C(Cc1cc(I)c(O)c(I)c1)c1ccccc1 (stereo not given) | inactive | – |
| [O]=[Bi] | – | -10.6% [at 7.04 µM] (inactive) |
| CCCCCC=CCC=CCCCCCCCC(=O)OCC | inactive | – |
| COc1ccccc1N=Nc1c(S(=O)(=O)O)cc2cc(S(=O)(=O)O)cc(NC(C)=O)c2c1O | inactive | – |
| OCCSc1ccccc1 | inactive | – |
| C=CC(=C)CCCC(C)(C)OC(C)=O | inactive | – |
| CC1=CC(=O)CC(C)(C)C1(O)/C=C/C(C)=C\C(=O)O (stereo not given) | inactive | – |
| Oc1ccc(Nc2ccccc2)cc1 | inactive | – |
| O=Cc1c(Cl)cccc1Cl | inactive | – |
| O=C1OCCN1/N=C/c1ccc([N+](=O)[O-])o1 | inactive | – |
| CCCCCCOC(=O)CCCCCCCC(=O)OCCCCCC | inactive | – |
| COCC(O)CO (stereo not given) | inactive | – |
| O=C(O)c1ccc(CO)o1 | inactive | – |
| Nc1ccc(C(=O)OCCCOC(=O)c2ccc(N)cc2)cc1 | inactive | – |
| C/C=C/C=C/CCCCCCCO | 38.9 µM (active) | – |
| CC(=O)Nc1ccc(N)cc1 | inactive | – |

| Compound | Potency | activity change, negative = inhibition |
| --- | --- | --- |
| CCOC(=O)CC(=O)C(=O)OCC | inactive | – |
| CC(C)OCC1CO1 (stereo not given) | inactive | – |
| Cc1oncc1C(=O)Nc1ccc(C(F)(F)F)cc1 | inactive | – |
| CCC(C)(O)CCC=C(C)C (stereo not given) | inactive | – |
| CCC1(C)CC(=O)NC1=O (stereo not given) | inactive | – |
| C[C@]12CCC(=O)C=C1C=C[C@@H]1[C@@H]2CC[C@@]2(C)[C@H]1CC[C@@]21CCC(=O)O1 | 10.7 µM (active) | – |
| CC(CCO)CCc1ccccc1 (stereo not given) | inactive | – |
| CC1CC(O)CC(C)(C)C1 (stereo not given) | inactive | – |
| COCc1c(C(C)C)nc(C(C)C)c(/C=C/[C@@H](O)C[C@@H](O)CC(=O)O)c1-c1ccc(F)cc1 | 3.38 µM (active) | – |
| COCCOC(=O)C1=C(C)NC(C)=C(C(=O)OC/C=C/c2ccccc2)C1c1cccc([N+](=O)[O-])c1 (stereo not given) | 10.7 µM (active) | – |
| CCCOC(=O)c1ccc(C(=O)OCCC)nc1 | inactive | – |
| CN1C(=O)CC(C)(c2ccccc2)C1=O (stereo not given) | inactive | – |
| CCOc1cc(N)c(Cl)cc1C(=O)NCC1CN(Cc2ccc(F)cc2)CCO1 (stereo not given) | inactive | – |
| CCOC(=O)OCC | inactive | – |
| CSc1ccc(Oc2ccc(S(N)(=O)=O)cc2CN(C)C)cc1C | inactive | – |
| CC1(C)C2=CCCC(C)(C)[C@]23CC[C@H]1C3 | inactive | – |
| CCCCCCCCSCCO | inactive | – |
| CCCCC(CC)C(=O)OCCOCCOCCOCCOC(=O)C(CC)CCCC (stereo not given) | inactive | – |
| O=[N+]([O-])c1cccc(S(=O)(=O)NCCNS(=O)(=O)c2cccc([N+](=O)[O-])c2)c1 | inactive | – |
| COC(=O)CC(=O)C(C)(C)C | inactive | – |
